Source: PubChem BioAssay (EPA / NIEHS)
“And” between values parts separate entries of the source, which are not always exact repeats. Identical values can stand only once. Some structures have more than one record in an assay (separate samples or runs), and their calls can disagree. The source made the active and inactive calls. How the source made its calls: active means hit-call score of the fitted dose curve at least 0.9, where 1 is the maximum; inactive means score below 0.9.

Key:
[1] = ATG_CRE_CIS: Attagene CIS-FACTORIAL HepG2 Assay for human cAMP Responsive Element (CRE) binding protein 3 (AID 2282926); conditions: HepG2 CRE cis-reporter, Attagene multiplexed mRNA; actives raise or lower the signal
Outline: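 Endogenous transcription factor activity read via CRE-regulated reporter transcripts in transfected HepG2 cells. After 24 h exposure, RNA was reverse-transcribed, amplified, fluorescently labelled and sized by capillary electrophoresis; gain or loss fitted against DMSO.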

[2] = target: CCAAT/enhancer-binding protein beta (Homo sapiens) (UniProt P17676); assay: ATG_C_EBP_CIS: Attagene CIS-FACTORIAL HepG2 Assay for human CCAAT/Enhancer Binding Protein (C/EBP) beta (AID 2282927); conditions: HepG2 Attagene cis-factorial transcription factor reporter; actives raise or lower the signal
CCAAT/enhancer-binding protein beta (Homo sapiens), sequence (P17676 whole entry, looked up): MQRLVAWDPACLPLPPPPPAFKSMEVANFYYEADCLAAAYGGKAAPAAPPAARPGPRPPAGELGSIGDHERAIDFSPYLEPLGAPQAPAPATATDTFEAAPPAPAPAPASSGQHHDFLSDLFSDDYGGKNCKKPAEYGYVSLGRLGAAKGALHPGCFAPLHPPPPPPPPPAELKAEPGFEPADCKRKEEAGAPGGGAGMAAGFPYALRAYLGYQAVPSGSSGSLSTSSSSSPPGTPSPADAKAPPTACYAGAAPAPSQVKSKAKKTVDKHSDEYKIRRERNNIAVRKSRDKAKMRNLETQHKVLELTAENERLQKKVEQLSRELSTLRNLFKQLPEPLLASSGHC
Outline: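 HepG2, transient MRTU transfection, 24 h treatment. RT-PCR plus CE fluorescence; DMSO negative control, bidirectional fit.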

[3] = ATG_CMV_CIS: Attagene CIS-FACTORIAL HepG2 Assay for human CMV (Internal Marker) (AID 2282928); conditions: HepG2 CMV promoter reporter, transcription factor profiling; actives raise or lower the signal;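 further: endpoint acts as a background internal control marker rather than a target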
Outline: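 Reporter transcripts from transfected HepG2 cells are isolated after 24 h of chemical dosing, reverse-transcribed and amplified. Fragments labeled with 6-FAM are cut with HpaI and quantified by capillary electrophoresis; DMSO defines baseline.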

[4] = ATG_DR4_LXR_CIS: Attagene CIS-FACTORIAL HepG2 Assay for human Liver X Receptor (LXR), DR4 submotif (AID 2282929); conditions: HepG2 Attagene DR4 cis-reporter, mRNA transcription; actives raise or lower the signal
Outline: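 HepG2, transient MRTU transfection, cis-element (DR4) promoter; 24 h compound exposure; total RNA → oligo(dT) RT → PCR → 6-FAM primer extension → HpaI cut → CE. Gain/loss vs DMSO, bidirectional fit.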

[5] = target: Aryl hydrocarbon receptor (Homo sapiens) (UniProt P35869); assay: ATG_Ahr_CIS: Attagene CIS-FACTORIAL HepG2 Assay for human Aryl Hydrocarbon Receptor (Ahr) (AID 2282930); conditions: HepG2 AhR cis-factorial reporter transcription; actives raise or lower the signal
Aryl hydrocarbon receptor (Homo sapiens), sequence (P35869 whole entry, looked up): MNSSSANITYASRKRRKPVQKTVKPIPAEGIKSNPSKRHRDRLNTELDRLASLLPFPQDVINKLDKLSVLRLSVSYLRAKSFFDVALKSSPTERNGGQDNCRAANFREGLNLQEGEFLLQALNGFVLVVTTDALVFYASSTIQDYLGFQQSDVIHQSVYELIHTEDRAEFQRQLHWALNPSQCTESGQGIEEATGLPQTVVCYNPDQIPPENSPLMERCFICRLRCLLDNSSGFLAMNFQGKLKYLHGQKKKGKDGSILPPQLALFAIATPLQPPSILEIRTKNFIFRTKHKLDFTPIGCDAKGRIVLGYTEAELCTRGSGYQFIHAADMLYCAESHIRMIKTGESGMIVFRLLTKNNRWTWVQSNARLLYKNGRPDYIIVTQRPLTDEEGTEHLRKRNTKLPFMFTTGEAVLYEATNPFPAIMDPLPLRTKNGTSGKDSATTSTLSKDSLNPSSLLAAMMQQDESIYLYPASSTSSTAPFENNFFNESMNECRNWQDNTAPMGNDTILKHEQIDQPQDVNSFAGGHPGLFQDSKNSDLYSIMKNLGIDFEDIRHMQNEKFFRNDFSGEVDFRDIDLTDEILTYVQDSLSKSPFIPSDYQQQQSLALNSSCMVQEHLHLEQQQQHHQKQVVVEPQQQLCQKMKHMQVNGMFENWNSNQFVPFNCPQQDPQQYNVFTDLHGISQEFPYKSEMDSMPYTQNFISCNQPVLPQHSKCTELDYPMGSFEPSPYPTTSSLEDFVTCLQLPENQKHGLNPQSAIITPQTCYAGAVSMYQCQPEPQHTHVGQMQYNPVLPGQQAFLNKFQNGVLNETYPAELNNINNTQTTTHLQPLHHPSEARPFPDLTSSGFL
Outline: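 Endogenous factor activity is tracked through cis-promoter reporter units transfected into HepG2 cells. Transcript levels at 24 h are read by fluorescent RT-PCR and capillary electrophoresis, with activity in either direction scored relative to DMSO.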

[6] = ATG_AP_1_CIS: Attagene CIS-FACTORIAL HepG2 Assay for human Activator Protein 1 (AP-1) (AID 2282931); conditions: HepG2 Attagene cis-factorial AP-1 reporter mRNA; actives raise or lower the signal
Outline: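 Transient MRTU transfection of HepG2 → 24 h chemical treatment → RNA isolation, RT-PCR, 6-FAM labelling, HpaI digest → capillary electrophoresis. Fit: bidirectional, DMSO negative control.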

[7] = ATG_AP_2_CIS: Attagene CIS-FACTORIAL HepG2 Assay for human Activator Protein 2 (AP-2) (AID 2282932); conditions: HepG2 AP-2 cis-reporter, Attagene transcription factor profiling; actives raise or lower the signal
Outline: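 Read-out: fluorescent reporter mRNA via RT-PCR and capillary electrophoresis, 24 h post-dose in transiently transfected HepG2. Endogenous factors drive cis-promoter reporters; gain or loss of signal fitted bidirectionally against DMSO.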

[8] = ATG_BRE_CIS: Attagene CIS-FACTORIAL HepG2 Assay for human Bone Morphogenetic Protein (BMP) Response Element (BRE) (AID 2282933); conditions: HepG2 BMP response element reporter, Attagene transcription factor profiling; actives raise or lower the signal
Outline: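 A HepG2 multiplex reporter system measured inducible reporter mRNA 24 h post-dosing. Detection: RT-PCR, 6-FAM primer extension, HpaI digestion, capillary electrophoresis. Activity fitted bidirectionally relative to DMSO.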

[9] = target: Transcription factor E2F1 (Homo sapiens) (UniProt Q01094); assay: ATG_E2F_CIS: Attagene CIS-FACTORIAL HepG2 Assay for human E2F Transcription Factor 1 (AID 2282935); conditions: HepG2 Attagene cis-reporter, E2F reporter RNA transcripts; actives raise or lower the signal
Transcription factor E2F1 (Homo sapiens), sequence (Q01094 whole entry, looked up): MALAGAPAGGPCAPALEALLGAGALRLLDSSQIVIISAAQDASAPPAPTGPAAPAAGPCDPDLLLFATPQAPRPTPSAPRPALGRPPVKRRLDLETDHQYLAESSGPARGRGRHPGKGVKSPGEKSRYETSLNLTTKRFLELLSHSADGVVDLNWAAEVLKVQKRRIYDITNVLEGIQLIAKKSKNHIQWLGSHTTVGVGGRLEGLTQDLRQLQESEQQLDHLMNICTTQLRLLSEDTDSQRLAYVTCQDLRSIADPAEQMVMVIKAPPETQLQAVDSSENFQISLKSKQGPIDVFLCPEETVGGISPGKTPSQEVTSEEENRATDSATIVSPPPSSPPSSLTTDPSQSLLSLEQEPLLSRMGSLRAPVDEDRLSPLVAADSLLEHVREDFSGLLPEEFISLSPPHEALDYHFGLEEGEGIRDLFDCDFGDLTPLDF
Outline: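 Transient MRTU transfection of HepG2; 24 h compound exposure; RNA → oligo(dT) RT → PCR → FAM label → HpaI cut → CE fluorescence. Gain/loss of signal fit against DMSO.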

[10] = target: Retinoic acid receptor alpha (Homo sapiens) (UniProt P10276); assay: ATG_DR5_RAR_CIS: Attagene CIS-FACTORIAL HepG2 Assay for human Retinoic Acid Receptor Alpha (RARE), DR5 submotif (AID 2282934); conditions: HepG2 Attagene cis-factorial RARE DR5 reporter, mRNA; actives raise or lower the signal;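 on AC50: reporter responds to endogenous RAR alpha beta and gamma in HepG2 not RARA alone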
Retinoic acid receptor alpha (Homo sapiens), sequence (P10276 whole entry, looked up): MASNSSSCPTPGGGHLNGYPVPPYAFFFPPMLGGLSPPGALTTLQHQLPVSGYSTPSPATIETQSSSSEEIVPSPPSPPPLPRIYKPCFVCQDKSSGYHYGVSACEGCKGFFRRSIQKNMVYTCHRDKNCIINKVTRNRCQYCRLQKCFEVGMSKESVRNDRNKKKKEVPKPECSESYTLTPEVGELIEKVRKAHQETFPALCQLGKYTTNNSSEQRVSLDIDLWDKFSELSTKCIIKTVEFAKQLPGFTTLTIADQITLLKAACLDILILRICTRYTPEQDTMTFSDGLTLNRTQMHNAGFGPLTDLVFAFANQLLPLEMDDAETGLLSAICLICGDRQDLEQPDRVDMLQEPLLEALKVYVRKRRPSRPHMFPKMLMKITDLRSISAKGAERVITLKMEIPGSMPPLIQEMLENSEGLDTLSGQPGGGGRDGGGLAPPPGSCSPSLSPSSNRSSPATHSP
Outline: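 After 24 h of chemical exposure, transiently transfected HepG2 cells were lysed for total RNA; the DR5-regulated reporter transcript was quantified via RT-PCR and capillary electrophoresis, with activity fitted bidirectionally against DMSO.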

Measured: AC50

O=C1NC(=O)C(c2ccccc2)(c2ccccc2)N1
active: [5] 59.3 µM
not listed: [10]
inactive: all other assays above

O=Cc1ccccc1C=O
inactive: all assays above

CCN(CC)CCOc1ccc(C(=C(Cl)c2ccccc2)c2ccccc2)cc1
inactive: [1] | [2] | [3] | [4] | [5] | [6] | [7] | [8] | [10] | [9]
active: [1] 12.8 µM | [2] 17.4 µM | [3] 7.17 µM | [4] 3.89 µM and 3.11 µM | [5] 9.35 µM | [7] 11.4 µM

CC(=O)OC1CC(C)OC(C)O1 (stereo not drawn)
inactive: all assays above

c1ccc2occc2c1
active: [5] 21.7 µM
not listed: [10]
inactive: all other assays above

CCCCCCC(C=O)=Cc1ccccc1
active: [3] 74.3 µM | [5] 37.4 µM and 60 µM | [6] 60 µM | [8] 44.9 µM
inactive: [1] | [2] | [3] | [4] | [6] | [7] | [8] | [10] | [9]

COc1ccc(C(=O)Nc2nc3ccccc3c(NCc3ccccc3)c2C#N)cc1
active: [3] 3.82 µM | [5] 0.421 µM
not listed: [10]
inactive: all other assays above

O=NO
inactive: all assays above

O=C1c2c(O)cccc2Cc2cccc(O)c21
active: [5] 61.7 µM
not listed: [10]
inactive: all other assays above

CC(=O)S[C@H](C(=O)N[C@H]1Cc2ccccc2[C@H]2CCC[C@@H](C(=O)O)N2C1=O)C(C)C
not listed: [10]
inactive: all other assays above

C/C=C/C=C/C(=O)O
not listed: [10]
inactive: all other assays above

Nc1nc(Cl)nc2c1ncn2[C@H]1C[C@H](O)[C@@H](CO)O1
active: [3] 23.7 µM
not listed: [10]
inactive: all other assays above

Cc1c(C)c2c(c(C)c1O)CCC(C)(COc1ccc(CC3SC(=O)NC3=O)cc1)O2 (stereo not drawn)
active: [4] 6.81 µM | [6] 9.14 µM
not listed: [10]
inactive: all other assays above

COc1ccc(OC(F)(F)F)cc1CN[C@H]1CCCN[C@H]1c1ccccc1
not listed: [10]
inactive: all other assays above

Cc1cc(SC2=C(O)C[C@@](CCc3ccc(N)cc3)(C(C)C)OC2=O)c(C(C)(C)C)cc1CO
not listed: [10]
inactive: all other assays above

Nc1nc(=S)c2[nH]cnc2[nH]1
active: [2] 100 µM | [3] 19 µM | [5] 66.3 µM | [6] 12 µM
inactive: all other assays above

CC(=O)O
not listed: [10]
inactive: all other assays above

C=CCCCCCCCCCCCC
active: [3] 100 µM | [4] 177 µM
not listed: [10]
inactive: all other assays above

CCCCCCCCCCCCCCCCO
active: [10] 100 µM
inactive: all other assays above

NC1CCCCC1
inactive: all assays above

CCC(C)N(C)C(=O)c1cc2ccccc2c(-c2ccccc2Cl)n1 (stereo not drawn)
active: [3] 46 µM | [4] 31.8 µM | [6] 84.8 µM | [8] 97.4 µM
not listed: [10]
inactive: all other assays above

Cc1ccc(-c2cc(C(F)(F)F)nn2-c2ccc(S(N)(=O)=O)cc2)cc1
active: [4] 14.4 µM
inactive: all other assays above

CC(C)NCC(O)c1ccc(O)c(O)c1 (stereo not drawn)
active: [5] 64.9 µM
not listed: [10]
inactive: all other assays above

Cc1cn([C@H]2C=C[C@@H](CO)O2)c(=O)[nH]c1=O
not listed: [10]
inactive: all other assays above

CC(C)c1cccc(C(C)C)c1
inactive: all assays above

O=C(O)c1[nH]n(-c2ccc(S(=O)(=O)O)cc2)c(=O)c1N=Nc1ccc(S(=O)(=O)O)cc1
active: [5] 58.7 µM
not listed: [10]
inactive: all other assays above

CCCCCCCCCC[N+](C)(C)[O-]
not listed: [10]
inactive: all other assays above

CCCC[C@H]1CN(CC2CCOCC2)C(=O)OC12CCN(C1(C)CCN(C(=O)c3c(C)ncnc3C)CC1)CC2
not listed: [10]
inactive: all other assays above

N[C@@H](Cc1c[nH]c2ccccc12)C(=O)O
active: [5] 24 µM
inactive: all other assays above

CO[C@@H]1COCC[C@@H]1N[C@@H]1CC[C@@](C(=O)N2CCc3ncc(C(F)(F)F)cc3C2)(C(C)C)C1
not listed: [1] | [10]
inactive: all other assays above

CN(C)CCCN1c2ccccc2Sc2ccc(Cl)cc21
active: [4] 9.33 µM | [6] 18.2 µM
not listed: [1] | [10]
inactive: all other assays above

CCCCCCC(CCCCCCCCCCC(=O)OCC(COC(C)=O)OC(C)=O)OC(C)=O (stereo not drawn)
active: [3] 35.6 µM
not listed: [1] | [10]
inactive: all other assays above

CC(C)(C)c1ccccc1
not listed: [1] | [5]
inactive: all other assays above

CSc1ccc(Oc2ccc(S(N)(=O)=O)cc2CN(C)C)cc1C
active: [7] 26.8 µM
not listed: [1] | [10]
inactive: all other assays above

C/C=C/c1ccc(OC)cc1
not listed: [1] | [10]
inactive: all other assays above

COC(=O)CCCC(=O)OC
not listed: [1] | [5]
inactive: all other assays above

COC(=O)CCC(=O)OC
not listed: [1] | [5] | [10]
inactive: all other assays above

Cc1cc(Cc2ccc(N)c(C)c2)ccc1N
not listed: [1] | [5]
inactive: all other assays above

CN(C)C(=O)NC1(c2ccccc2)CCN(CCC[C@]2(c3ccc(Cl)c(Cl)c3)CCCN(C(=O)c3ccccc3)C2)CC1
active: [2] 5.22 µM | [4] 4.53 µM | [6] 2.75 µM
not listed: [1] | [10]
inactive: all other assays above

O=C1O[C@H]([C@H](O)CO)C(O)=C1O
not listed: [1] | [10]
inactive: all other assays above

NC(=Nc1ccccc1)Nc1ccccc1
active: [4] 61.8 µM | [5] 13.1 µM
not listed: [1] | [10]
inactive: all other assays above

CS(=O)(=O)c1ccc([C@@H](C[C@H]2CCC(=O)C2)C(=O)Nc2cnccn2)cc1Cl
not listed: [1] | [10]
inactive: all other assays above

CCCCC(CC)CO (stereo not drawn)
not listed: [1] | [10]
inactive: all other assays above

CN(C)C(=O)NC1(c2ccccc2)CCN(CC[C@@]2(c3ccc(F)c(F)c3)CN(C(=O)c3ccccc3)CCO2)CC1
active: [6] 100 µM
not listed: [1] | [10]
inactive: all other assays above

CCCCc1nc2cccnc2n1Cc1ccc(-c2ccccc2-c2nnn[nH]2)cc1
not listed: [1] | [10]
inactive: all other assays above

CCc1nc(N)nc(N)c1-c1ccc(Cl)cc1
active: [2] 15 µM | [3] 2.18 µM | [6] 2.53 µM
not listed: [1] | [10]
inactive: all other assays above

O=[Si]=O
not listed: [1] | [5]
inactive: all other assays above

CC(COCC(C)OC(=O)c1ccccc1)OC(=O)c1ccccc1 (stereo not drawn)
not listed: [1]
inactive: all other assays above

NCCOCCOCCN
not listed: [1] | [10]
inactive: all other assays above

CCCCC(CC)COP(=O)(OCC(CC)CCCC)OCC(CC)CCCC (stereo not drawn)
active: [5] 68.9 µM
not listed: [1] | [10]
inactive: all other assays above

C=CCc1ccc(OC)c(OC)c1
not listed: [1] | [10]
inactive: all other assays above

C#CC(O)C(CC)CCCC (stereo not drawn)
inactive: [3] | [5] | [8] | [9]
active: [2] 128 µM | [4] 161 µM | [6] 100 µM | [7] 163 µM

CCCCCCCC(=O)OC
not listed: [1] | [10]
inactive: all other assays above

CCOCCOCCO
not listed: [1] | [10]
inactive: all other assays above

CC1(C)C(=O)NC(=O)N1CO
not listed: [1] | [10]
inactive: all other assays above

OCC(CO)n1cnc(-c2ccc(F)cc2)c1-c1ccnc(Oc2ccccc2)n1
not listed: [1] | [10]
inactive: all other assays above

O=C1OC(c2ccc(O)cc2)(c2ccc(O)cc2)c2ccccc21
inactive: [8] | [9]
active: [2] 184 µM | [3] 177 µM | [4] 54.9 µM | [6] 169 µM | [7] 48.1 µM | [10] 4.2 µM

CCCCCCCCCCCCCCOS(=O)(=O)O
not listed: [1] | [10]
inactive: all other assays above
